In ChEMBL document CHEMBL4513216, “Probing the Open Global Health Chemical Diversity Library for Multistage-Active Starting Points for Next-Generation Antimalarials” (ACS Infect Dis, 2020):
Among all 69,000 compounds or so, about 8,600 (12%) showed an effect of 50% or more. This is one part of a sample in which strong results are shown more often than they occur.

The compounds below were run on Plasmodium berghei (assay: Screen against P. berghei liver stage (PbLuc), transformed with Luciferase, at 10uM). Settings: tested at 10 uM.
Assay type: functional, HepG2

Row | Compound | INHIBITION
1 | CCN(CC1CCOC1)C(=O)c1ccc(N2CCOCC2)c(F)c1 (stereo not drawn) | 66.2%
2 | COc1ccc(Oc2ncccc2NC(=O)N2CCOC(C)C2)cc1 (stereo not drawn) | 44.3%
3 | CCOCCCNc1nc(O)cc(C2CC(=O)N(C)C2)n1 (stereo not drawn) | 56.9%
4 | CCN(CC)C1CCN(C(=O)NCc2cccc(NC(C)=O)c2)C1 (stereo not drawn) | -4.15%
5 | CC(C)c1noc(CS(=O)(=O)Cc2nc(C(C)C)no2)n1 | 34.2%
6 | COc1ccc(C)cc1C(=O)NC1(C#N)CCOCC1 | 42.1%
7 | c1cnnc(N2CCCC(NCc3cccc4c3OCCCO4)C2)c1 (stereo not drawn) | 11.9%
8 | Cn1cccc1C(=O)N1CC[C@@H]2[C@@H]1CC(=O)N2CCN1CCOCC1 | 1.9%
9 | Cc1ccc(N2CCCC(NCc3nnc(-c4ccco4)o3)C2)nn1 (stereo not drawn) | 11.94%
10 | NC(=O)c1cc2c(nc1Oc1ccccc1CN1CCCCC1)CCC2 | 27.4%
11 | CSc1nccc(N2CCCC(c3nccn3C(C)C)C2)n1 (stereo not drawn) | 27.6%
12 | O=C(NCCCN1CCOCC1)c1ccn(-c2ccc3ccccn23)n1 | 39.8%
13 | CCOC(=O)N1CCN(C(=O)C(CC)n2cccn2)CC1 (stereo not drawn) | 31.2%
14 | Cc1nnc(NC(=O)CN2CCCC2c2c(C)nn(C)c2C)s1 (stereo not drawn) | -24.2%
15 | O[C@@H]1CC(CNCc2cccc(Cl)c2)(COc2cnccn2)C[C@@H]1O (stereo partly drawn) | -4.26%
16 | Cc1cn(CC(=O)Nc2cc(C(C)(C)C)nn2C)cn1 | 16.9%
17 | Cc1ccc(N2CC[C@@H]3[C@@H]2CCN3C(=O)c2cscn2)nn1 | 18.5%
18 | Cc1nc(O)cc(CCNC(=O)c2ccccc2N2CCCC2)n1 | 18.5%
19 | Cn1c(NCC(O)c2ccc(F)c(F)c2)c(C#N)c(=O)n(C)c1=O (stereo not drawn) | -52.5%
20 | Cc1nn(C)c2c(=O)n(Cc3ccc(C#N)cc3)nnc12 | 8.15%
21 | CN(CC(=O)NC1CCOCC1)C1CCCN(c2cccnn2)C1 (stereo not drawn) | 26.5%
22 | O=C(NCCN1CCOCC1)C(OC1CCCC1)c1ccccc1 (stereo not drawn) | 69.5%

Row | Compound | INHIBITION
23 | Cc1cc(N(C)Cc2ncc(-c3ccccc3C(=O)O)s2)ncn1 | 5.6045%
24 | O=C(NCC(F)(F)F)c1ccc(-c2ccco2)[nH]c1=O | 14.4%
25 | CNS(=O)(=O)c1ccc(C(=O)N2CCCC2c2ccccc2C)o1 (stereo not drawn) | 7.27%
26 | COCCN1CC2(CCCN(Cc3cc(=O)c(OC)co3)C2)CCC1=O (stereo not drawn) | 23.9%
27 | Cc1cccc(CN2CCc3[nH]nc(C(=O)N4CCNC(=O)C4)c3C2)n1 | 49.7%
28 | CCc1ncc(CN2C[C@@H]3CC[C@H]2CN(C(=O)C2CCC2)C3)cn1 | 62.6%
29 | COc1ccnc(CN2CCC=C(C(C)NC(C)=O)C2)c1OC (stereo not drawn) | 36.2%
30 | CCN1CCC2(CCC1=O)CN(c1ccnc(SC)n1)CCN2C (stereo not drawn) | 8.57%
31 | CN(C)c1ccc(NC(=O)NCc2cccnc2N(C)C)cn1 | 17.5%
32 | CC(=O)N1N=C(COc2ccc(C)cc2)OC1c1ccc(N(C)C)cc1 (stereo not drawn) | 11.9%
33 | CC(=O)N(C)c1nc(CN2CCCC2Cn2nc(C)cc2C)cs1 (stereo not drawn) | -14.7%
34 | COc1ccnc(N2CCN(Cc3ncc(C(C)(C)C)o3)CC2)n1 | 9.76%
35 | CNS(=O)(=O)c1ccc(CNC(=O)N(C)CC(C)C)cc1 | 18.3%
36 | CC(C)CC(NC(=O)c1cccs1)c1nc2cccnc2n1C (stereo not drawn) | -11.4%
37 | c1ccc(COCCN2CCc3[nH]cnc3C2c2ccco2)cc1 (stereo not drawn) | 63.3%
38 | COc1cccc2c1OCC(NCc1cnn(-c3ccccc3)c1)C2 (stereo not drawn) | 62.8%
39 | Cc1ncsc1CN1CCOC(C)(C(N)=O)C1 (stereo not drawn) | 15.5%
40 | CN(CC1CCCO1)c1nc(-c2cccnc2)nc2c1CCNCC2 (stereo not drawn) | 7.43%
41 | Cc1nn(C)c(C)c1S(=O)(=O)NCC1(C(N)=O)CCOCC1 | 74.5%
42 | Cc1ccc(CC(=O)N2CCCC(c3nccs3)C2)cn1 (stereo not drawn) | 3.4%
43 | Cc1cccc(C(=O)Nc2cccc3c2CCCC3)n1 | -45.5%
44 | Cc1cc(-c2cnc(N3CCNC(=O)C3)nc2-c2ccncc2)on1 | 50.8%

Row | Compound | INHIBITION
45 | Cc1ccc(NC(=O)CNC(C)CN2CCCCC2)c(F)c1 (stereo not drawn) | 63.8%
46 | CS(=O)(=O)c1ccc(CNC(=O)N2CCC(CO)CC2)cc1 | 17.4%
47 | CCCS(=O)(=O)N1C[C@@H]2COC[C@@H](Cc3nc(C)no3)[C@@H]2C1 | 61.9%
48 | O=C([C@H]1C[C@H]2OCC[C@H]2N(CC2CC2)C1)N1CCCCO1 | 29.9%
49 | CC(C)n1c(=O)[nH]c2cn(-c3ccc(F)cc3)c(=O)n21 | 3.16%
50 | CC(=O)N1CCC(c2ccnc(Nc3ccc(C)cn3)n2)C1 (stereo not drawn) | -55%
51 | CC(C#N)CN(C)Cc1nc2c(cnn2C)c(=O)[nH]1 (stereo not drawn) | 5.72%
52 | CC(C)[C@H]1CN(Cc2ccccn2)C[C@@H]1NC(=O)CC1CCC1 | 41.8%
53 | N#Cc1ccc(CN2CCN(C(=O)c3cc(C4CC4)[nH]n3)CC2)cc1 | 84.2%
54 | CC(C)N(C)C[C@H]1C[C@@H]2CN(Cc3ccco3)C[C@@H]2O1 | 8.74%
55 | COCCNC(=O)c1c(-n2cnnn2)sc2c1CCCC2 | -6.42%
56 | CC(=O)NCC(=O)N1CCC2(COCc3c(C)nc(N(C)C)nc32)C1 (stereo not drawn) | -13.2%
57 | Cc1ccc(CN2CC[C@@H](NC(=O)c3cccnc3)[C@H](O)C2)s1 | -10.9%
58 | COCCCn1ccc(NS(=O)(=O)c2cc(C)c(F)cc2F)n1 | -15.3%
59 | CC(C)n1ccnc1C1CCCN(c2ccnc3ccccc23)C1 (stereo not drawn) | 71.3%
60 | COc1ccc(OCCN(C)S(=O)(=O)c2cnn(C)c2)cc1 | 11.5%
61 | COCCC(=O)N1CCC2(CCN(Cc3cccc(F)c3)CC2)C1 | 49.7%
62 | CNc1nc2cn(-c3cccc(OC)c3)c(=O)c-2c[nH]1 | -98.45%
63 | Cn1nccc1C(=O)N1C[C@@H]2CN(S(C)(=O)=O)CCO[C@@H]2C1 | 40.5%
64 | Cc1cnc(NC(=O)c2csc(NC3CCCC3)n2)s1 | 89.6%
65 | CC(C)n1cc(C(=O)NCCCc2csc(N)n2)cn1 | 69.1%
66 | O=C1COC2(COCCN(c3ccccn3)C2)CN1c1cccc(F)c1 (stereo not drawn) | 31.2%

Row | Compound | INHIBITION
67 | Cc1nc[nH]c1CN1CCn2nc(CN3Cc4ccccc4C3)cc2C1 | 22.8%
68 | COC(=O)N1CCCCC1C(=O)N1CCN(c2cccnc2)CC1 (stereo not drawn) | 82.2%
69 | OC(CNCc1ccccc1C(F)(F)F)c1ccccc1 (stereo not drawn) | 1.98%
70 | O=C(C1CCCC1)N1CCCC2(CCN(c3cnccn3)CC2)C1 | -9.74%
71 | O=C1CCCN1C1CCCN(CCn2cc(Cl)cn2)C1 (stereo not drawn) | -63.5%
72 | Cc1ccc(CS(=O)(=O)N2Cc3c(CN(C)C)nn(C)c3C2)cc1 | 8.6%
73 | CC(=O)NCc1ccc(C(=O)N2CCCC2c2cnn(C)c2)o1 (stereo not drawn) | -1.88%
74 | CCn1ncc(CNc2[nH]cnc3nncc2-3)c1C | 25.3%
75 | O=C(C1CCC1)N1C[C@@H]2CCN(c3cccnc3)C[C@@H]2C1 | 5.96%
76 | Cc1cc(C(=O)N2CCN(c3nc4c(F)cccc4s3)CC2)no1 | -18.5%
77 | CCN1CCOCC2(CCCN(C(=O)c3cccc(O)c3)C2)C1 (stereo not drawn) | 26%
78 | COc1cc(N2CCC3(CCN(Cc4csc(C)n4)C3)CC2)ncn1 | 55.7%
79 | Cc1nn(C)c2nc(N3CCC(C(O)c4nccn4C)CC3)sc12 (stereo not drawn) | 12.8%
80 | CCC(C(=O)N(C)CCC1=CCN(C)CC1)c1ccccc1 (stereo not drawn) | 24%
81 | COCCNC(=O)C[C@@H]1COC[C@H]2CN(CC3CCOCC3)C[C@@H]12 | 36.7%
82 | O=S(=O)(c1cn[nH]c1)N1CCC(O)(CN2CCOCC2)C1 (stereo not drawn) | 38.5%
83 | CCc1nccn1C1CCCN(C(=O)c2ccc(-n3ccnc3)cc2)C1 (stereo not drawn) | 33.3%
84 | CCc1cnc(N2C[C@H]3CN(Cc4csc(C)n4)C(=O)[C@H]3C2)nc1 | 18.5%
85 | CN(C)c1cccc(C2CCCN2S(=O)(=O)c2cn(C)cn2)n1 (stereo not drawn) | -52.6%
86 | COCC(=O)N1C[C@H]2CCCC(OCc3cccnc3)[C@H]2C1 (stereo partly drawn) | -3.52%
87 | CN1CCC(c2cccc(-c3ccc(C(=O)O)cc3)n2)CC1 | 15.5%
88 | O=C(c1cscn1)N1CCc2ncc(Cn3cncn3)n2CC1 | 38.1%

Row | Compound | INHIBITION
89 | Cc1nc2cc(O)nn2c(C)c1CCC(=O)N(C)CCC(C)C | -57.5%
90 | CC(c1ccccc1)N(C)C(=O)CN1CCCc2cc(F)cc(F)c21 (stereo not drawn) | 76.1%
91 | Cc1ccc(F)cc1S(=O)(=O)NCc1cccnc1N(C)C | 49.3%
92 | COc1ccc(F)c(CN(CCCn2ccnc2)Cc2ccc(C)s2)c1 | 86.9%
93 | Cc1noc(C)c1C(=O)N1CCCC(c2cc(C(F)(F)F)[nH]n2)C1 (stereo not drawn) | -27.9%
94 | CCS(=O)(=O)CCN1CCN(C2CCC(C(C)C)CC2)CC1 (stereo not drawn) | 13.8%
95 | CS(=O)(=O)N1CCCC(Cc2cncc(Br)c2)CC1 (stereo not drawn) | 29.3%
96 | O=S(=O)(c1ccccc1)N1CCCN(CCCn2ccnc2)CC1 | 37%
97 | CC(C)N1CCO[C@@H]2CN(C(=O)Cc3cccs3)CC[C@@H]2C1 | 59.3%
98 | COC(=O)c1ccc(S(=O)(=O)NCC(O)c2sccc2C)cc1 (stereo not drawn) | -11.8%
99 | COCC(=O)N1CCC(C)(c2cc(O)[nH]n2)CC1 | 23.9%
100 | CCN(C(C)=O)c1nc(CN2CCCC2Cn2cncn2)cs1 (stereo not drawn) | -6.44%
101 | COc1ccccc1-c1csc(NC(=O)N2CCN(C)CC2C)n1 (stereo not drawn) | -9.08%
102 | CNc1cc(C2CN(Cc3scnc3C)CCO2)nc(C)n1 (stereo not drawn) | -26.2%
103 | FC(F)(F)CCc1ccnc(NCc2csc(N3CCOCC3)n2)n1 | 69%
104 | c1cnc(N2C[C@H]3CCN(c4cccnc4)C[C@H]3C2)nc1 | -0.113%
105 | COc1ccc(CN2CCCCCC2c2cccs2)c(OC)c1 (stereo not drawn) | 10.2%
106 | Brc1ccc(CNCc2nnc3n2CCCCC3)s1 | 21.8%
107 | CCO[C@@H]1CCN(C(=O)c2cnc(C)cn2)[C@@H]1Cc1cnn(C)c1 | 53.2%
108 | N#CC1(C(=O)N2CCCN(c3nccs3)CC2)CCCCC1 | 11.45%
